Source: PMC5540273 (PLoS ONE, 2017)

Tests used:
Details in all cases: concentration: 1 μM, replicates: in singlicate; n = 1
[1] = system: TYK2(JH2domain-pseudokinase)
TYRO3 = system: TYRO3
ULK1 = system: ULK1
ULK2 = system: ULK2
ULK3 = system: ULK3
VEGFR2 = system: T1, VEGFR2
T1 construct: gene KDR

VPS34 = system: T2, VPS34
T2 construct: gene PIK3C3

VRK2 = system: VRK2
WEE1 = system: WEE1
WEE2 = system: WEE2
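Further: KINOMEscan kinase panel screen.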

| SMILES | %Inh [1] [%] | %Inh (TYRO3) [%] | %Inh (ULK1) [%] | %Inh (ULK2) [%] | %Inh (ULK3) [%] | %Inh (VEGFR2) [%] | %Inh (VPS34) [%] | %Inh (VRK2) [%] | %Inh (WEE1) [%] | %Inh (WEE2) [%] |
| --- | --- | --- | --- | --- | --- | --- | --- | --- | --- | --- |
| COc1ccc(C)c(Nc2ccnc(Nc3ccc(-c4cnc[nH]4)cc3)n2)c1.Cl [GW784041] | 0 | 44 | 0 | 0 | 6 | 0 | 54 | 0 | 0 | 8 |
| CCNC(=O)/C=C/c1n[nH]c2cc(Sc3ccccc3C(=O)NC)ccc12 | 0 | 0 | 10 | 36 | 1 | 99.9 | 0 | 14 | 14 | 0 |
| Cc1nn2c(=O)cc(N3CCO[C@H](C)C3)nc2n1Cc1cccc(Cl)c1Cl [GSK2373693] | 18 | 15 | 78 | 0 | 14 | 0 | 96.5 | 0 | 0 | 0 |
| Nc1ncc(-c2ccc3nccc(-c4ccncc4)c3c2)cc1S(=O)(=O)N1CCCCC1 [GSK1693850] | 12 | 0 | 0 | 0 | 10 | 18 | 95.5 | 2 | 0 | 0 |
| CSc1ccc(NC2=C(c3ccc(Cl)cc3)C(=O)NC2=O)cc1 [SB-317658] | 0 | 0 | 19 | 0 | 12 | 0 | 22 | 13 | 5 | 0 |
| COc1cc(Nc2ccnc3cc(-c4ccncc4)ccc23)cc(OC)c1OC.Cl [GW494610] | 18 | 89 | 100 | 0 | 15 | 0 | 0 | 19 | 0 | 18 |
| Cc1cc(-c2c(-c3ccc(F)cc3)ncn2CCCN2CCOCC2)nc(N)n1 [SB-222517] | 16 | 0 | 20 | 30 | 18 | 5 | 29 | 0 | 47 | 1 |
| CC(C)c1nc(-c2cccc(NS(=O)(=O)c3c(F)cccc3F)c2)c(-c2ccnc(Nc3ccc(N4CCOCC4)nc3)n2)s1.Cl [GSK1723980] | 60 | 72 | 22 | 13 | 93.5 | 91 | 0 | 0 | 18 | 0 |
| COc1cccc(C2=C(Nc3cccc(O)c3)C(=O)NC2=O)c1 [SB-390771] | 25 | 0 | 17 | 0 | 23 | 3 | 0 | 10 | 20 | 12 |
| Cl.Cl.NC(CNC(=O)c1cc(Br)c(-c2ccnc3[nH]ccc23)s1)c1ccccc1 (centres unmarked) [GSK1322949] | 38 | 0 | 49 | 0 | 8 | 30 | 59 | 67 | 18 | 0 |
| Cc1ccccc1CC(=O)N1CCc2cc(-c3cn(C)c4ncnc(N)c34)ccc21 [GSK2603346] | 40 | 0 | 16 | 0 | 19 | 69 | 2 | 0 | 0 | 17 |
| Fc1cc(Cl)ccc1Nc1ccnc2cc(-c3ccc(CN4CCSCC4)o3)ccc12 [GW560106] | 52 | 61 | 0 | 0 | 15 | 65 | 0 | 29 | 0 | 2 |
| CCOc1nccc(-c2c(-c3ccc(F)cc3)ncn2C2CCNCC2)n1 [SB-249175] | 36 | 15 | 28 | 34 | 26 | 13 | 24 | 51 | 0 | 18 |
| CCn1cnc2c(NCc3ccccc3)ncnc21 [SKF-96418] | 30 | 0 | 0 | 38 | 0 | 0 | 33 | 16 | 0 | 0 |
| CN(C)CCOc1ccc(-c2cc(-c3ccc(Cl)c(O)c3)c(-c3ccncc3)[nH]2)cc1.Cl.Cl [SB-684387] | 18 | 6 | 6 | 8 | 14 | 21 | 16 | 45 | 7 | 0 |
| Nc1cccc(-c2ccc3c(N)n[nH]c3c2)c1 [GSK2193613] | 0 | 0 | 6 | 0 | 3 | 0 | 21 | 30 | 5 | 10 |
| O=C(Nc1n[nH]c2cc(-c3cccs3)ccc12)C1CC1 [SB-731284] | 63 | 0 | 39 | 15 | 7 | 57 | 16 | 0 | 0 | 0 |
| Cn1cc(-c2ccc3c(c2)CCN3C(=O)Cc2cc(F)cc(F)c2F)c2c(N)ncnc21 [GSK2634140] | 44 | 0 | 14 | 0 | 4 | 0 | 16 | 27 | 0 | 14 |
| Cl.Cl.NCC(NC(=O)c1cc(-c2cccnc2)c(-c2ccnc3[nH]ccc23)s1)c1ccccc1 (centres unmarked) [GSK1323434] | 37 | 0 | 4 | 0 | 0 | 0 | 45 | 15 | 8 | 13 |
| N#Cc1cnc2cc(-c3cnc(CNCCN4CCOCC4)s3)ccc2c1Nc1ccc(Oc2ccccc2)cc1 [GW664114] | 36 | 84 | 10 | 0 | 48 | 12 | 0 | 8 | 7 | 23 |
| CN(C)CCNS(=O)(=O)c1ccc(-c2ccnc3[nH]ccc23)cc1 [GSK977620] | 26 | 3 | 73 | 0 | 27 | 0 | 57 | 0 | 35 | 0 |
| CC(C)NCC(Cc1ccccc1)NC(=O)c1cc(Br)c(-c2ccnc3[nH]ccc23)s1.Cl.Cl (centres unmarked) [GSK1383281] | 22 | 0 | 0 | 0 | 1 | 33 | 0 | 2 | 6 | 0 |

| SMILES | %Inh [1] [%] | %Inh (TYRO3) [%] | %Inh (ULK1) [%] | %Inh (ULK2) [%] | %Inh (ULK3) [%] | %Inh (VEGFR2) [%] | %Inh (VPS34) [%] | %Inh (VRK2) [%] | %Inh (WEE1) [%] | %Inh (WEE2) [%] |
| --- | --- | --- | --- | --- | --- | --- | --- | --- | --- | --- |
| CCn1c(-c2nonc2N)nc2c(-c3ccccc3)ncc(OCCCN)c21.O=C(O)C(F)(F)F.O=C(O)C(F)(F)F [GSK260205] | 95.2 | 0 | 9 | 0 | 4 | 21 | 0 | 28 | 2 | 8 |
| COc1cccc(CC(=O)N2CCc3cc(-c4cn(C)c5ncnc(N)c45)ccc32)c1 [GSK2608899] | 39 | 0 | 5 | 5 | 17 | 64 | 0 | 0 | 0 | 0 |
| O=C(Nc1n[nH]c2nc(-c3cccc(O)c3)ccc12)C1CC1 [SB-711805] | 0 | 0 | 0 | 10 | 7 | 16 | 23 | 0 | 0 | 0 |
| NCCC(NC(=O)c1cc(Br)c(-c2ccnc3[nH]ccc23)s1)c1ccccc1.O=C(O)C(F)(F)F.O=C(O)C(F)(F)F (centres unmarked) [GSK1307810] | 7 | 0 | 30 | 8 | 16 | 55 | 25 | 23 | 4 | 0 |
| Cc1ccc(O)cc1Nc1ccnc2ccc(C(C)(C)C)cc12 [GW856805] | 38 | 15 | 56 | 30 | 51 | 54 | 51 | 20 | 9 | 18 |
| Cc1ccc(NC(=O)c2ccc(Cl)c(Cl)c2)cc1-c1ccc(C(=O)Nc2ccncc2)cc1 [GSK1398460] | 0 | 10 | 15 | 0 | 6 | 6 | 0 | 0 | 11 | 6 |
| CN(c1ccc(NC(=O)Nc2cccc(Cl)c2)cc1)c1ccnc(N)n1.Cl [GW830707] | 0 | 0 | 5 | 17 | 0 | 97.4 | 0 | 0 | 4 | 0 |
| O=C(Nc1c(F)cccc1F)c1cc(C(=O)c2ccccc2F)c[nH]1 [GSK1326180] | 0 | 0 | 15 | 0 | 2 | 0 | 5 | 0 | 2 | 6 |
| Nc1ncc(-c2cn[nH]c2)c2scc(-c3ccc4c(c3)CCN4C(=O)Cc3ccccc3)c12 [GSK2593067] | 16 | 6 | 9 | 0 | 9 | 53 | 33 | 0 | 0 | 12 |
| Cc1ccc(O)cc1Nc1ccnc2cc(-c3ccc(CN4CCCCC4)o3)ccc12 [GW557777] | 0 | 59 | 0 | 0 | 0 | 93.6 | 0 | 0 | 5 | 0 |
| CS(=O)(=O)c1cccc(CNc2nc(Nc3ccc4c(c3)CCC(=O)N4)ncc2C(F)(F)F)c1 | 0 | 0 | 69 | 70 | 66 | 68 | 0 | 0 | 0 | 0 |
| CNc1nccc(-c2ccc3c(N)n[nH]c3c2)n1 [GSK2206003] | 89 | 0 | 42 | 41 | 9 | 31 | 15 | 18 | 9 | 7 |
| CN(C)c1ncnc2nc[nH]c12 [SKF-31736] | 26 | 0 | 14 | 42 | 21 | 5 | 47 | 38 | 0 | 0 |
| Cc1ccc(Nc2ccnc(Nc3ccc(C)c(F)c3)n2)cc1O.Cl [GW582868] | 74 | 29 | 12 | 0 | 10 | 0 | 0 | 48 | 0 | 17 |
| CN(c1ccc(NC(=O)N2CCN(CCCN3CCOCC3)CC2)cc1)c1ccnc(Nc2ccc(CS(C)(=O)=O)cc2)n1.Cl [GW830899] | 22 | 8 | 0 | 0 | 0 | 52 | 0 | 0 | 3 | 79 |
| COc1cc(Nc2nccc(N3CCC(NS(=O)(=O)c4ccc(NC(C)=O)cc4)CC3)n2)cc(OC)c1OC [GSK1379825] | 84 | 76 | 21 | 11 | 97.4 | 0 | 34 | 0 | 75 | 0 |
| Cn1cc(-c2cnc(N)c3c(-c4ccc5c(c4)CCN5C(=O)Cc4ccccc4)csc23)cn1 [GSK2593074] | 0 | 63 | 0 | 0 | 0 | 65 | 0 | 0 | 3 | 5 |
| Fc1cc(Cl)ccc1Nc1ccnc2cc(-c3ccc(CN4CCOCC4)o3)ccc12 [GW560109] | 29 | 83 | 15 | 8 | 34 | 82 | 0 | 27 | 0 | 0 |
| O=C(O)C(F)(F)F.O=c1[nH]ccc2nc(N[C@@H]3CCNC3)nc(Nc3cc(Cl)cc(Cl)c3)c12 [GSK2188764] | 28 | 0 | 99.8 | 99.9 | 97.4 | 15 | 78 | 94 | 0 | 0 |
| Cn1cc(-c2ccc3c(c2)CCN3C(=O)Cc2cc(F)cc(C(F)(F)F)c2)c2c(N)ncnc21 [GSK2635225] | 1 | 0 | 0 | 0 | 0 | 22 | 3 | 0 | 0 | 0 |
| COc1cccc2c(-c3ccncc3)c(-c3ccc(F)cc3)nn12 [GW468513] | 67 | 0 | 3 | 0 | 0 | 0 | 10 | 12 | 4 | 0 |
| CC(C)(C)c1ccc(C(=O)Nc2cn3cc(-n4ccnc4)ccc3n2)cc1 | 11 | 0 | 0 | 14 | 10 | 0 | 39 | 0 | 0 | 36 |
